Assay results as given in PubChem BioAssay (NCI).
About 83,000 compounds went through this panel and 20% of them were active in at least one assay; those are over-represented in the sample as a whole.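 For each line, cells grew in 96-well plates with the test compound present at a single concentration for 48 hours.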 Values without a mark were called inactive. Active and inactive are the calls of the source. How the source made its calls: active means growth percent below 10; inactive means the rest.

How the values were obtained:
Test in all cases: NCI-60 one-dose screen, 48 h (100 = growth as untreated, 0 = no growth, -100 = all killed)
Conditions in all cases: 10 µM
HCT-15 colon = test system: HCT-15 colon
HT29 colon = test system: HT29 colon
SNB-75 CNS = test system: SNB-75 CNS
SNB-19 CNS = test system: SNB-19 CNS
U251 CNS = test system: U251 CNS
PC-3 prostate = test system: PC-3 prostate
SK-MEL-5 melanoma = test system: SK-MEL-5 melanoma
UACC-62 melanoma = test system: UACC-62 melanoma
LOX IMVI melanoma = test system: LOX IMVI melanoma
SK-MEL-28 melanoma = test system: SK-MEL-28 melanoma

Structure (SMILES)	growth (HCT-15 colon)	growth (HT29 colon)	growth (SNB-75 CNS)	growth (SNB-19 CNS)	growth (U251 CNS)	growth (PC-3 prostate)	growth (SK-MEL-5 melanoma)	growth (UACC-62 melanoma)	growth (LOX IMVI melanoma)	growth (SK-MEL-28 melanoma)
NC(=O)C1CCCN(Cc2c[nH]c3ccccc23)C1 (stereo not given)	102%	95.6%	85.9%	103%	95.2%	91.2%	99.6%	104%	90.1%	110%
CCCCCc1cc[n+](CC(=O)c2ccc(Cl)cc2)cc1	98.5%	64.7%	84.4%	96.7%	97.8%	85.7%	94.9%	82.8%	87.4%	101%
N#Cc1c2c([nH]c(=O)c1C(N)=O)CCCCC2	105%	105%	104%	99%	98.3%	103%	95.8%	88.3%	101%	106%
COc1cc2ccnc(C=O)c2cc1OC	27.9%	20.9%	76.7%	88.3%	91%	90.7%	60.6%	74%	41.8%	79.5%
O=C1c2cc(Cl)ccc2-c2c(O)cc(Cl)cc21	81.6%	95.1%	81.2%	59.8%	55.5%	78%	53%	85%	52%	106%
COc1cc(N=C2C(=O)N(Cc3ccccc3)c3ccccc32)cc(OC)c1OC	95.3%	103%	82.6%	95.1%	94.2%	97.8%	94.2%	90.8%	86.9%	113%
COc1ccc(-c2nc3sc(-c4ccccc4)c(-c4ccccc4)n3c2/C=C/c2ccc(F)cc2)cc1	91.4%	94.7%	72.3%	108%	99.3%	61.6%	99.6%	82.8%	87.1%	109%
COc1ccc(-c2nsc3c2NC(=O)CC3c2ccc(Cl)cc2)cc1 (stereo not given)	86.3%	89.8%	91.2%	95.9%	93.3%	82%	81.8%	73.4%	90.4%	103%
CN(C)c1ccc2c(c1)OC(N)=C(C#N)C2c1ccc2c(c1)CCO2 (stereo not given)	18%	9% (active)	40.8%	31.4%	21.7%	24.1%	10.3%	34.8%	29%	57.6%
CC(C)C[C@H](NC(=O)Cn1ccc(Nc2ccccc2)cc1=O)B(O)O	72.1%	1.28% (active)	79.9%	68%	65.9%	58.9%	2.17% (active)	25%	3.14% (active)	10.6%
CC1(C)CC(=O)c2c(nc3ccc(Cl)cc3c2-c2ccccc2)C1	81.3%	98.6%	95.7%	90%	102%	48.7%	73%	75.3%	93.4%	174%
O=C1/C(=C/c2ccc(O)cc2O)N=C2SCCCN12	97.3%	93.9%	96.2%	97%	99.2%	100%	99.7%	97.4%	102%	98.4%
CN(C)c1ccc2c(c1)OC(N)=C(C#N)C2c1ccc2c(c1)CCCN2C (stereo not given)	15.8%	10.5%	42.7%	33.3%	19.5%	27.3%	21.4%	34.4%	42%	61.5%
Cc1ccc(-c2cc(C(=O)Nc3ccc(S(=O)(=O)N4CCCCC4)cc3)[nH]n2)c(O)c1	23.5%	2.87% (active)	81.6%	69%	39.3%	51.8%	24.8%	36.2%	54.3%	78.7%
OC(CNC1CCCC1)Cn1c2ccccc2c2ccccc21 (stereo not given)	-37.6% (active)	-0.747% (active)	51.5%	33.8%	-34.5% (active)	27%	-61.6% (active)	-50.9% (active)	-75.9% (active)	-60% (active)
CCc1nn2c(-c3ccccc3)c(-c3cc(OC)c(OC)c(OC)c3)nc2s1	72.9%	74.5%	45.9%	85.3%	98.8%	71.4%	71.9%	71.8%	88.2%	29.5%
Cn1cnc([N+](=O)[O-])c1Sc1nnc(-c2ccccc2)c(-c2ccccc2)n1	56%	74.8%	100%	109%	77.7%	95.5%	106%	64.3%	67.8%	76%
COc1ccc(C(=O)/C=C/c2cc(-c3ccc(OC)c(OC)c3)n[nH]2)cc1OC	-68.1% (active)	-61.1% (active)	-0.863% (active)	2.04% (active)	-94.5% (active)	-36.2% (active)	4.15% (active)	16.3%	-86.8% (active)	-65.5% (active)
COC(=O)c1cnc2c(c1)Oc1ccc(Cl)cc1-c1cc(C)nn1-2	87.3%	82.5%	91.7%	62%	50.4%	95.1%	88.1%	74.7%	60.2%	96.4%
N/C(=N\O)c1cn(C2OC(CO)C(O)C2O)c2ncnc(N)c12 (stereo not given)	7.46% (active)	7.04% (active)	-7.06% (active)	16.5%	10.7%	4.66% (active)	-43% (active)	-68.2% (active)	-63.2% (active)	-53.3% (active)
COc1ccc(/C(=C/c2cc(OC)c(OC)cc2[N+](=O)[O-])C(=O)O)cc1	107%	109%	93.8%	106%	107%	99.2%	110%	106%	97.1%	116%
